About 83,000 compounds went through this panel and 20% of them were active in at least one assay; those are over-represented in the sample as a whole.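 96-well plates, one dose, 48 hours. Percent growth reported; active if below 10.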 A number with no mark means an inactive call. The source made the active and inactive calls.

For the assay, the system named is HL-60(TB) leukemia. Briefly: NCI-60 one-dose screen, 48 h (100 = growth as untreated, 0 = no growth, -100 = all killed). The note with it: 10 µM unless noted.
Consider `COc1cccc(/C=C2\COc3ccc(O)c(O)c3C2=O)c1OC`, for which the growth is -24.4% (active).

Consider `CCn1cc(C(=O)O)c(=O)c2cc(F)c(N3CCN(CC(=O)Nc4ccccc4)C(C)C3)c(F)c21` (centres undefined), for which the growth is 104%.

With `CCCCCCc1cc(N=Nc2ccc(S(=O)(=O)Nc3cc(C)nc(C)n3)cc2)c(O)cc1O`, the growth is 94.4%.

Turning to `COc1cc(C2CC(=O)c3ccccc3N2)cc(OC)c1OC` (centres undefined), the growth was 98.8%.

`COc1ccc(S(=O)(=O)Nc2cc(/C=C\c3cc(OC)c(OC)c(OC)c3)cc(OC)c2OC)cc1OC`: the growth is 2.73% (active).

As to `COc1cc(/C(C)=C(\c2ccc(Cl)cc2)c2ccc(OCCN3CCCC3)cc2)ccc1F`, the growth was 38.4%.

As to `COc1ccc(/C(C#N)=C/c2ccccc2OC)cc1`, the growth is -0.826% (active).

Take `COc1ccc(-c2nc3sc(C)cn3c2/C=C/C(=O)c2cc(OC)c(OC)c(OC)c2)cc1`: the growth was 55.9%.

In the case of `Cc1cccc(Cc2cnc(NC(=O)CCCOc3ccc(Cl)cc3)s2)c1`, the growth was -34.2% (active).

Consider `c1ccc2sc(SSN3CC4CCC(CC4)C3)nc2c1`, for which the growth is 89.3%.

As for `Nc1n[nH]c2cc(F)c([C@@H]3Nc4c(F)cc5[nH]ncc5c4[C@H]4C5CCC(C5)[C@@H]34)cc12` (some centres undefined), the growth is -30.1% (active).

Regarding `CC(C)c1cc(C(=O)O)c(O)c(C(C)C)c1.CC(C)c1cc(C(=O)O)c(O)c(C(C)C)c1.[Mn]`, the growth was 94.2%.

Take `COc1cccc(/C=C/c2c(C(=O)O)cccc2[N+](=O)[O-])c1OC`: the growth was 97.4%.

Consider `CCOc1ccccc1C(=O)/C=C/c1cc2ccccc2[nH]c1=O`, for which the growth was -7.94% (active).
